From PubChem BioAssay (NCATS)
Results filed as inconclusive are left out. Active and inactive are the calls of the source. Calls follow the shape of the dose curve; as a rule, active = well fitted cell-killing curve with a large enough effect; inconclusive = small, poorly fitted or top-dose-only effect, or effect the other way; inactive = flat fitted curve, though single readings scatter.

tested on: OV90; assay: Primary qHTS to identify gynecologic anti-cancer compounds using libraries of approved drugs and bioactive compounds (AID 1345084); details: Gynecologic cancer cell panel viability, ATPlite luminescence, 48 h; series mostly up to 57.5 µM; activity change, negative = cytotoxicity: at the top concentration; also: nearly all actives have a fitted effect of over 55% in size
How it was run: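 Five-concentration response, 48 h; readout is ATP-driven luciferase luminescence.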
% is scaled to controls: 0 for no effect and ±100 for the full control effect.

| Structure (SMILES) | activity change, negative = cytotoxicity |
| --- | --- |
| C[C@@H]1O[C@@H](OC(=O)Cc2ccccc2)[C@H](O)[C@H](O)[C@H]1O | 10.5% (inactive) |
| CC(C)c1ccc2c(c1)CCC1[C@](C)(C(=O)O)CCC[C@]21C (stereo partly specified) | 7.05% (inactive) |
| O=C(O)c1ccc(NC(=O)[C@H](CC2CCCC2)n2cnc(C(F)(F)F)c2)nc1 | -3.23% (inactive) |
| C/C(=C/CO)CC[C@H]1[C@]2(C)C[C@H](O)CC(C)(C)[C@H]2CC[C@]1(C)O | 2.93% [at 38.5 µM] (inactive) |
| O=C(OC[C@H]1O[C@H](O[C@]2(CO)O[C@H](CO)[C@@H](O)[C@@H]2O)[C@H](O)[C@@H](O)[C@@H]1O)c1ccc(O)cc1 | 4.15% [at 25.3 µM] (inactive) |
| CC(C)C1CCC(C(=O)N[C@@H](Cc2ccccc2)C(=O)O)CC1 (stereo partly specified) | 13.5% (inactive) |
| C[C@@H]1O[C@@H](OC[C@H]2O[C@@H](OCc3ccccc3)[C@H](O)[C@@H](O)[C@@H]2O)[C@H](O)[C@H](O)[C@H]1O | -0.342% [at 25.3 µM] (inactive) |
| CCC[C@H](N[C@@H](C)C(=O)N1[C@H](C(=O)O)C[C@@H]2CCCC[C@@H]21)C(=O)O | 24.2% (inactive) |
| C=C1C[C@]23C[C@H]1CC[C@H]2[C@]1(C)CC[C@H](O)[C@@](C)(C(=O)O)[C@H]1[C@@H]3C(=O)O | 1.15% [at 38.5 µM] (inactive) |
| COC(=O)[C@H](O)[C@H]1C(C)(C)[C@H](OC(C)=O)[C@@]2(O)C(=O)[C@]1(C)C1CC[C@]3(C)C(CC(=O)O[C@H]3c3ccoc3)[C@]13O[C@@H]32 (stereo partly specified) | 3.04% [at 25.3 µM] (inactive) |
| COC(=O)C1(C)CCCC2(C)c3ccc(C(C)C)cc3C(O)C(O)C12 (stereo unspecified) | 3.03% [at 38.5 µM] (inactive) |
